Consider five compounds from PubChem BioAssay AID504710 (Sanford-Burnham Center for Chemical Genomics, 2011).

Molecules are shown by their SMILES. Values without a mark were called inactive. Activity calls are given as the source filed them.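 Rule for the calls: active = inhibition reaching about 16% in any single replicate (limit read from the data); inactive = the rest.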

The term inhibition denotes the change of the read-out against control, counted positive when it falls.

The target in this test is Hexokinase HKDC1 (Homo sapiens) (UniProt Q2TB90). The test is described as follows: compounds lowering human HKDC1 activity – biochemical, single concentration, confirmation (AID 504710). Conditions: recombinant HKDC1, G6PDH/diaphorase/resazurin fluorescence; at 20 µM; hits give high values. In general terms: Alamar Blue is a resazurin reagent that responds to reducing activity.
Sequence of Hexokinase HKDC1 (Homo sapiens) (Q2TB90 whole entry, looked up): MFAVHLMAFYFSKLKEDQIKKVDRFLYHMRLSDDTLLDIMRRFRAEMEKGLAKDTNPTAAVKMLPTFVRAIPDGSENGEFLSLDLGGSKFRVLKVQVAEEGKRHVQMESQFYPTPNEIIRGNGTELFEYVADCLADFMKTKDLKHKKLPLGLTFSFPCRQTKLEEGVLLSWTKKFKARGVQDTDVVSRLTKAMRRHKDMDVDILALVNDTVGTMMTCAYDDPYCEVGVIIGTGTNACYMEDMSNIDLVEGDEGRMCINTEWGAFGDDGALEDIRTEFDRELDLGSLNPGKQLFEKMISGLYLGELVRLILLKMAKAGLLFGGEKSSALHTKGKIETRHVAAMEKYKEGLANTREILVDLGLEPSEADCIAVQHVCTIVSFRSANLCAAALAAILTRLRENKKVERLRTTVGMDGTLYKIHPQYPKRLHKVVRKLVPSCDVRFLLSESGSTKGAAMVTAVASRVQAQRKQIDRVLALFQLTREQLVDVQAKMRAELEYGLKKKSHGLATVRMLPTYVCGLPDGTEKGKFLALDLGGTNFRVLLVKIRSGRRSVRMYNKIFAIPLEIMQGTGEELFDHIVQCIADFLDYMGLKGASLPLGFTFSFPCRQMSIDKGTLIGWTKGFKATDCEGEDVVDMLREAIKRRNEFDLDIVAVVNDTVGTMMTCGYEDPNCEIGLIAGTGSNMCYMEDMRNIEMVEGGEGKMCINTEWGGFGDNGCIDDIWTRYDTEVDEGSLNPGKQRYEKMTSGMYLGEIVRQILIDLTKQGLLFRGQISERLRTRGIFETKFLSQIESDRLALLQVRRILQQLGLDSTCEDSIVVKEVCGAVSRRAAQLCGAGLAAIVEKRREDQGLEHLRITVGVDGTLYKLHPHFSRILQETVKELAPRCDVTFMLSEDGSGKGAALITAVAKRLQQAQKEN
`O=NNc1nc2ccccc2n1Cc1ccccc1`: the inhibition is -44.2%.
For the compound `O=C(CNC(=O)/C=C/c1ccco1)N=Nc1c(O)[nH]c2ccccc12`, the inhibition is 39% (active).
For `Cc1ccc(S(=O)(=O)Nc2c(O)ccc3ccccc23)cc1`, the inhibition is 35.5% (active).
Take `CC(=O)NC1C(=O)N(CCN2CCOCC2)c2ccc(F)cc21` (stereo not given): the inhibition is 61.1% (active).
In the case of `CCOC(=O)c1ccc(NC(=O)CSc2ccc(-c3ccccn3)nn2)cc1`, the inhibition is 31.3% (active).
